Inconclusive results are not listed. Calls of active or inactive are those of the source. Rule for the calls, unless noted: active = hit-call score of the fitted dose curve at least 0.9, where 1 is the maximum; inconclusive = response in the unintended direction; inactive = score below 0.9.
Key:
[1] = target: Cellular tumor antigen p53 (Homo sapiens) (UniProt P04637); experiment: TOX21_p53_BLA_p2_ratio: Tox21 HCT-116 p53 Agonism Beta-lactamase Assay, Ratio, Phase 2 (AID 2283592)
Procedure, shortened: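 HCT116 cells carrying a p53-responsive beta-lactamase reporter were plated, incubated 5 h at 37C, then dosed with compounds in DMSO (217-fold dilution) for 16 h. CCF4-AM substrate was added for 2 h at room temperature; the 460/530 nm emission ratio gave gain-of-signal activity relative to DMSO.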

[2] = TOX21_p53_BLA_p4_viability: Viability Assessment in the Tox21 HCT-116 p53 Agonism Beta-lactamase Assay, Phase 4 (AID 2283597);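 note: hits lower the luminescence signal meaning cytotoxicity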
Procedure, shortened: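 HCT116 p53-bla cells (4000/well) rested 5 h at 37C, then received compounds in DMSO (217-fold dilution) for 16 h at 37C, 5% CO2. CellTiter-Glo was added after the CCF4-AM read, and luminescence was read after 30 min at room temperature.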

[3] = target: Cellular tumor antigen p53 (Homo sapiens) (UniProt P04637); experiment: TOX21_p53_BLA_p5_ratio: Tox21 HCT-116 p53 Agonism Beta-lactamase Assay, Ratio, Phase 5 (AID 2283599)
Procedure, shortened: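 Beta-lactamase reporter ratio (blue 460 nm over green 530 nm, 405 nm excitation) after 2 h CCF4-AM loading, in HCT-116 cells exposed 16 h at 37 C to compounds pinned at 217-fold dilution. Increases relative to DMSO baseline scored.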

[4] = TOX21_p53_BLA_p5_viability: Viability Assessment in the Tox21 HCT-116 p53 Agonism Beta-lactamase Assay, Phase 5 (AID 2283600)
Procedure, shortened: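 Cells were plated at 4000/well, rested 5 h at 37C, then given compounds in DMSO (217-fold dilution) for 16 h at 37C, 5% CO2. Following the CCF4-AM beta-lactamase read, CellTiter-Glo was added and luminescence was read after 30 min at room temperature.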

[5] = target: Cellular tumor antigen p53 (Homo sapiens) (UniProt P04637); experiment: TOX21_p53_BLA_p4_ratio: Tox21 HCT-116 p53 Agonism Beta-lactamase Assay, Ratio, Phase 4 (AID 2283601)
Procedure, shortened: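 Signal is the blue/green (460nm/530nm) ratio of cleaved versus uncleaved CCF4-AM substrate, read after 2 h substrate loading. Cells were HCT116 carrying the p53-responsive beta-lactamase reporter, dosed 16 h at 37C, 5% CO2; CellTiter-Glo measured in parallel.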

[6] = target: Cellular tumor antigen p53 (Homo sapiens) (UniProt P04637); experiment: TOX21_p53_BLA_p3_ratio: Tox21 HCT-116 p53 Agonism Beta-lactamase Assay, Ratio, Phase 3 (AID 2283596)
Procedure, shortened: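 HCT116 p53-bla cells (4000/well) given compound in DMSO (217-fold dilution) after 5 h, incubated 16 h at 37C. CCF4-AM substrate 2 h at room temperature; 460/530 nm emission ratio, gain fitted against DMSO.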

[7] = TOX21_TRB_BLA_Antagonist_Followup_viability: Viability Assessment in the Tox21 Thyroid Hormone Receptor beta Antagonism Beta-lactamase (BLA) Follow-Up Assay (AID 2283961)
Procedure, shortened: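 HEK293T cells stably expressing GAL4-DBD/human TRβ-LBD with UAS-bla reporter, 3,000 cells/well in phenol red-free DMEM, 2% charcoal-stripped FBS. Compounds at 11 concentrations in triplicate, 18 h at 37C/5% CO2; viability by CellTiter-Glo luminescence after 30 min at room temperature.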

[8] = TOX21_TR_RXR_BLA_Antagonist_Followup_viability: Viability Assessment in the Tox21 Thyroid Hormone Receptor beta Retinoid X Receptor alpha (RXRa) Antagonism Beta-lactamase (BLA) Follow-Up Assay (AID 2283979)
Procedure, shortened: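 Follow-up compounds (11 concentrations, triplicate) were incubated 16 h at 37C/5% CO2 with HEK293T RXRa-bla cells seeded at 2,500/well in charcoal-stripped-serum medium. ATP content by CellTiter-Glo luminescence gave viability; curves fitted in both directions against DMSO.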

[9] = CCTE_Shafer_MEA_dev_firing_rate_mean: CCTE's Neural Network Formation Assay for Mean Firing Rate, Shafer Lab (AID 2284031; active = hit-call score of the fitted dose curve at least 0.9, where 1 is the maximum; inactive = score below 0.9)
Procedure, shortened: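 Primary rat cortical neurons on 48-well MEA plates, exposed from plating day 0 with dosing renewed on DIV 5 and 9. Mean well firing rate over active electrodes, recorded days 5, 7, 9, 12, summarised as trapezoidal AUC.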

[10] = CCTE_Shafer_MEA_dev_per_burst_spike_percent: CCTE's Neural Network Formation Assay for Percent of Spikes in a Burst, Shafer Lab (AID 2284032; active = hit-call score of the fitted dose curve at least 0.9, where 1 is the maximum; inactive = score below 0.9)
Procedure, shortened: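 Rat primary cortical neurons on 16-electrode MEA wells, dosed from plating day 0 for 12 days with renewal on DIV 5 and 9; spikes-in-bursts percentage averaged over bursting electrodes, collapsed as AUC across days 5, 7, 9, 12; loss direction versus DMSO.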

[11] = CCTE_Shafer_MEA_dev_active_electrodes_number: CCTE's Neural Network Formation Assay for Number of Active Electrodes, Shafer Lab (AID 2284040)
Procedure, shortened: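 Primary rat cortical neurons on 16-electrode MEA wells, exposed from day 0 through day 12 with compound renewed at DIV 5 and 9 feeds. Active electrodes (mean firing ≥5 spikes/min) counted at DIV 5, 7, 9, 12; trapezoidal AUC across days, loss-of-signal versus DMSO.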

[12] = CCTE_Shafer_MEA_dev_burst_rate: CCTE's Neural Network Formation Assay for Burst Rate, Shafer Lab (AID 2284042; active = hit-call score of the fitted dose curve at least 0.9, where 1 is the maximum; inactive = score below 0.9)
Procedure, shortened: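 Rat primary cortical cultures on PEI/laminin MEA; compound from plating, re-dosed at DIV 5, 9 media change. Single-electrode bursts/recording length, well mean of active electrodes; AUC over DIV 5–12 recordings; loss-of-signal vs DMSO.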

[13] = CCTE_Shafer_MEA_dev_bursting_electrodes_number: CCTE's Neural Network Formation Assay for Number of Bursting Electrodes, Shafer Lab (AID 2284043)
Procedure, shortened: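 Read-out is the per-well number of electrodes bursting at least once every 2 minutes, recorded on days 5, 7, 9 and 12 and collapsed by trapezoidal area under the curve. Cultures were primary rat cortical neurons on MEA plates, treated continuously from plating.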

[14] = CCTE_Shafer_MEA_dev_per_burst_interspike_interval: CCTE's Neural Network Formation Assay for Burst Interspike Interval, Shafer Lab (AID 2284044; active = hit-call score of the fitted dose curve at least 0.9, where 1 is the maximum; inactive = score below 0.9;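 note: mean spike spacing inside bursts as AUC over recordings on days 5 7 9 12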)
Procedure, shortened: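 Rat cortical primary cultures, 16 electrodes/well; compound from plating, renewed with full media change DIV 5 and 9. Spikes via adaptive detector; per-burst ISI well-mean over active bursting electrodes; AUC of DIV 5/7/9/12 recordings; loss-direction fit vs DMSO.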

[15] = CCTE_Shafer_MEA_dev_burst_duration_mean: CCTE's Neural Network Formation Assay for Mean Burst Duration, Shafer Lab (AID 2284045; active = hit-call score of the fitted dose curve at least 0.9, where 1 is the maximum; inactive = score below 0.9)
Procedure, shortened: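 Read-out: average first-to-last-spike interval within single-electrode bursts, averaged over bursting electrodes per well, then summarised as area under the curve across days 5, 7, 9 and 12. Developing rat cortical networks were exposed from day 0.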

[16] = CCTE_Shafer_MEA_dev_interburst_interval_mean: CCTE's Neural Network Formation Assay for Mean Interburst Interval, Shafer Lab (AID 2284046; active = hit-call score of the fitted dose curve at least 0.9, where 1 is the maximum; inactive = score below 0.9;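 note: well-mean interburst interval of bursting electrodes as AUC over four recording days; curve fitted for decrease in interburst interval relative to DMSO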)
Procedure, shortened: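 Rat cortical neurons, 1.5 x 10^5 cells/well, 48-well MEA; compound from day 0 through DIV 12, media and treatment renewed DIV 5/9. Recordings DIV 5, 7, 9, 12; well-mean interburst interval → trapezoidal AUC, loss direction vs DMSO.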

[17] = CCTE_Shafer_MEA_dev_inter_network_spike_interval_mean: CCTE's Neural Network Formation Assay for Mean Inter-network Spike Interval, Shafer Lab (AID 2284047; active = hit-call score of the fitted dose curve at least 0.9, where 1 is the maximum; inactive = score below 0.9)
Procedure, shortened: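 Primary rat cortical neurons on PEI-coated 48-well MEAs (16 electrodes/well) were exposed from plating day 0 to DIV 12, with dosing renewed at DIV 5 and 9. Recordings at DIV 5, 7, 9, 12 were collapsed by trapezoidal AUC, loss-of-signal fit vs DMSO.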

[18] = CCTE_Shafer_MEA_dev_network_spike_number: CCTE's Neural Network Formation Assay for Number of Network Spikes, Shafer Lab (AID 2284048; active = hit-call score of the fitted dose curve at least 0.9, where 1 is the maximum; inactive = score below 0.9;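 note: synchronized bursts across electrodes counted on days 5 7 9 12 and integrated as AUC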)
Procedure, shortened: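 Developing networks of primary rat cortical neurons are treated over 12 days starting at plating, with media and compound fully replaced on DIV 5 and 9. Network spike counts from four recording days are integrated as trapezoidal AUC.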

[19] = CCTE_Shafer_MEA_dev_network_spike_peak: CCTE's Neural Network Formation Assay for Mean Number of Electrodes in Network Spike, Shafer Lab (AID 2284049; active = hit-call score of the fitted dose curve at least 0.9, where 1 is the maximum; inactive = score below 0.9)
Procedure, shortened: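 Rat cortical primary culture, 1.5 x 10^5 cells/well, 48-well MEA (16 electrodes/well). Dosing day 0 through DIV 12, full media/compound exchange DIV 5, 9. AxIS adaptive spike detection; AUC over days 5/7/9/12; loss-of-signal vs DMSO.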

[20] = CCTE_Shafer_MEA_dev_spike_duration_mean: CCTE's Neural Network Formation Assay for Mean Spike Duration, Shafer Lab (AID 2284051; active = hit-call score of the fitted dose curve at least 0.9, where 1 is the maximum; inactive = score below 0.9;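 note: mean network spike duration pooled as area under curve over DIV 5 to 12 recordings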)
Procedure, shortened: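 Rat cortical primary cultures, 48-well MEA (16 electrodes/well); compound from plating, renewed DIV 5, 9. Network spike duration (AxIS adaptive detector) recorded DIV 5/7/9/12, combined as trapezoidal AUC; loss direction vs DMSO.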

[21] = CCTE_Shafer_MEA_dev_network_spike_duration_std: CCTE's Neural Network Formation Assay for Standard Deviation of Network Spike Duration, Shafer Lab (AID 2284052; active = hit-call score of the fitted dose curve at least 0.9, where 1 is the maximum; inactive = score below 0.9;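 note: area under curve of spike duration SD across recording days 5 to 12; hits are decreases in network spike duration SD versus DMSO vehicle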)
Procedure, shortened: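 Rat cortical cultures, 1.5 x 10^5 cells/well, exposed continuously from plating to DIV 12 with media/compound renewal at DIV 5, 9. Spontaneous activity recorded DIV 5/7/9/12, AxIS adaptive spike detector; AUC across days; negative direction vs DMSO.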

[22] = CCTE_Shafer_MEA_dev_per_network_spike_spike_number_mean: CCTE's Neural Network Formation Assay for Mean Number of Spikes in a Network Spike, Shafer Lab (AID 2284053; active = hit-call score of the fitted dose curve at least 0.9, where 1 is the maximum; inactive = score below 0.9)
Procedure, shortened: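 Rat cortical primary cultures on 48-well MEA; compound from day 0, re-dosed with full media change DIV 5, 9. Recorded DIV 5, 7, 9, 12; spikes in 0.05 s window at network-spike peak ÷ total network spikes; AUC; loss vs DMSO.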

[23] = CCTE_Shafer_MEA_dev_per_network_spike_spike_percent: CCTE's Neural Network Formation Assay for Percent of Spikes in a Network Spike, Shafer Lab (AID 2284054; active = hit-call score of the fitted dose curve at least 0.9, where 1 is the maximum; inactive = score below 0.9)
Procedure, shortened: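 Rat primary cortical cultures, 1.5 x 10^5 cells/well on MEA. Continuous compound exposure d0–12, medium/compound renewed DIV 5, 9. Network-spike spike % (0.05 s peak window), AUC over 4 recordings, DMSO baseline.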

[24] = CCTE_Shafer_MEA_dev_LDH: CCTE's Lactate Dehydrogenase Assay for Cytotoxicity in the Neural Network Formation Assay, Shafer Lab (AID 2284068);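 note: exposure for twelve days from plating with re-dosing on DIV 5 and 9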
Procedure, shortened: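 Rat cortical primary neurons, MEA culture; dosing day 0–12, full medium plus compound exchange DIV 5, 9. Read-out: LDH enzyme activity, spectrophotometric. DMSO = negative control/baseline; signal loss → cytotoxicity.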

[25] = CCTE_Shafer_MEA_dev_correlation_coefficient_mean: CCTE's Neural Network Formation Assay for Mean Correlation Coefficient, Shafer Lab (AID 2284093; active = hit-call score of the fitted dose curve at least 0.9, where 1 is the maximum; inactive = score below 0.9)
Procedure, shortened: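 Rat cortical cultures, 1.5 x 10^5 cells/well, dosed from day 0 for 12 days. Spontaneous spikes recorded DIV 5/7/9/12; electrode-pair correlation coefficients averaged, AUC taken. Fit in loss direction vs DMSO.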

Measured: outcome

Cellular tumor antigen p53 (Homo sapiens), sequence (P04637 whole entry, looked up): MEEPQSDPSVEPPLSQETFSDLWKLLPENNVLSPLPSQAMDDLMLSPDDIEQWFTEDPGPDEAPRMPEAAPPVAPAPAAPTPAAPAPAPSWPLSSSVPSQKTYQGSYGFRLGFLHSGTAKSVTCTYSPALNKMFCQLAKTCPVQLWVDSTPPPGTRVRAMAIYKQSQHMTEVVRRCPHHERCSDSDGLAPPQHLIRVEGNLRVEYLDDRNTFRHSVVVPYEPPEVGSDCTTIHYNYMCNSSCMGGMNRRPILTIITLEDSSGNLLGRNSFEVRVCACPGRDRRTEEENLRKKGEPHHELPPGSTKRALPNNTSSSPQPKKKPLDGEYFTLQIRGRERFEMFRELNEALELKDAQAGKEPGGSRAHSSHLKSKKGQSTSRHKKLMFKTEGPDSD

CC(C)CCC[C@@H](C)[C@H]1CC[C@H]2[C@@H]3CC[C@@H]4C[C@H](O)CC[C@]4(C)[C@H]3CC[C@]12C
inactive: [1] | [2] | [3] | [4] | [5]

COc1ccc(C(=O)NCc2ccc(OCCN(C)C)cc2)cc1OC
inactive: [1] | [2] | [3] | [5]

CCOC(=O)C1=C[C@]2(CC)CCCN3CCc4c(n1c1ccccc41)[C@@H]32
inactive: [1] | [6] | [5] | [7] | [8]

c1cc2c3c(c1)ccc1cccc(c13)C2
not listed: [6] | [7] | [8]
inactive: all other assays above

CCOC(=O)c1ccc(I)cc1
inactive: [1] | [6] | [5]

From PubChem BioAssay (EPA / NIEHS)
